# Reference: PubChem BioAssay AID493208 (National Center for Advancing Translational Sciences (NCATS), 2011)
# Hit rate of the full screen: of about 44,000 compounds, about 340 (0.77%) were called active. Not shown: some 5% with an inconclusive outcome. The call rests on the fitted dose curve; in most records, active means well fitted inhibition curve with a large enough effect; inconclusive means small, poorly fitted or top-dose-only effect; inactive means flat fitted curve, though single readings scatter. The list comes from a sample in which actives are over-represented; it also holds similar structures and randomly drawn compounds. Entries that show only a call come without a potency.
# Experiment: Acumen qHTS Assay for Inhibitors of the mTORC1 Signaling Pathway in MEF (Tsc2-/-, p53-/-) Cells: Sytravon; further: nearly all actives have a fitted effect of over 50% in size
# Conditions: phospho-rpS6 immunofluorescence/PI, 24 h; series mostly up to 38.3 µM
# Source text: NIH Molecular Libraries Probe Production Centers Network [MLPCN] NIH Chemical Genomics Center [NCGC] MLPCN Grant: NS059428-01 Assay Submitter (PI): Blenis, John; Hoffman, Greg; Harvard University NCGC Assay Overview: The mammalian target of rapamycin (mTOR) is an intracellular serine/threonine kinase Aberrant regulation of mTOR signaling plays a causative role in a number of human diseases, including cancer, benign tumors such as lymphangioleiomyomatosis (LAM) and Tuberous Sclerosis Complex (TSC), and metabolic diseases such as diabetes and obesity. This project aims to identify inhibitors of ribosomal protein S6 (rpS6) phosphorylation. The phosphorylation of rpS6 is a key event downstream of mTOR activation. The assay uses a phospho-specific antibody of phospho-rpS6 to detect inhibitors of mTOR activation. Mutations in the Tsc1 and Tsc2 genes are the underlying genetic lesions responsible for TSC, causing constitutive activation of the mTORC1 pathway and leading to profound effects on cell metabolism. Aberrant metabolism in cancer has recently received significant attention as a target to develop therapeutic agents in the treatment of cancer.1 As Tsc2-/- cells have lost the ability to respond to energy and growth factor deprivation, these cells are unable to properly down regulate cellular biosynthetic processes in response to metabolic stress, and are thus extremely sensitive to glucose deprivation-induced death.2 A central goal of this project is to explore the unique cell survival and metabolic properties of cells with Tsc1 or Tsc2 by screening for compounds that selectively target the Tsc2-/- MEFs by screening both Tsc2-/- and WT MEF cell lines. We hope to better understand these aspects of TSC physiology in order to exploit them for therapeutic benefit.
# NCGC Acumen Assay Protocol Summary: For quantitative high throughput analysis of mTORC1 signaling, we developed a cell-based assay for immuno-fluorescence based detection of rpS6 phosphorylation on the Acumen Explorer that will be used a platform for the primary small molecule screen. Mouse embryonic fibroblasts (MEFs) are cultured in 1536-well plates using DMEM + 10% FBS. Twenty-four hrs after plating, test compounds (solubilized in DMSO) are delivered and incubated with the cells for 24 hrs at 37 degree Celsius. Following the incubation, media with compound is aspirated and the cells are fixed in 4% paraformaldehyde (PFA) containing PBS + 0.2% TX-100. Next, PFA is aspirated, cells are washed two times with PBS plus 0.2% TX-100 and the cells are blocked for 1 hr at room temperature (blocking buffer: LiCOR Blocking Buffer plus 0.2% TX-100). […] Cells are washed two times with PBS plus 0.2% TX-100, and stained with 10 uM propidium iodide (PI) for 20-25 minutes for cell number measurement (1:500 dilution of Hoescht staining is also added for IN Cell imaging). The plates are scanned on the Acumen Explorer laser scanning instrument (TTP Labtech) using the 488nm laser for simultaneous excitation of the Alexa-488 and PI. […] The normalized phospho-S6 staining is calculated as the ratio of the integrated Alexa 488 intensity divided by the integrated PI intensity for the single concentration rapamycin control (7.5 nM) and DMSO columns. […] Inhibition of the pathway is defined based on the normalized phospho-S6 intensity in rapamycin treated cells. Active cells are defined as those with a normalized phospho-S6 staining above this threshold, and each treatment is reported as the % positive cells in the well, where thresholds are defined by selecting wells with the highest and lowest signal and differentiating between the % non-active and % active populations. In addition to the pathway specific phospho-S6 endpoint, the number of PI stained cells from the Acumen is recorded as a measure of cell viability. The primary screen was performed with a MEF cell line in a defined genetic background, Tsc2-/-, p53-/- cell line stably transfected with an empty vector control (Tsc2-/- MEF).
row,Compound,Potency
1,CCOc1ccc(-n2c(SCC(=O)NCc3ccccc3)nc3n[nH]c(C)c3c2=N)cc1,inactive
2,COc1cccc(NC(=O)CN2C(=O)c3ccccc3Sc3ncccc32)c1,inactive
3,Cc1ccccc1NC(=O)Cn1cc(C(=O)c2cccs2)c2ccccc21,inactive
4,COc1cccc(C(=O)NC2=NC(c3ccc(N(C)C)cc3)CC(=O)N2)c1 (stereo not drawn),inactive
5,Cc1cc2ccccc2n1CCNC(=O)c1ccc(F)cc1,inactive
6,COc1ccc(-c2nnc(SCC(=O)Nc3ccc(C(C)C)cc3)nc2-c2ccc(OC)c(OC)c2)cc1OC,inactive
7,Cc1ccc(Cn2c(=O)n(CCCC(=O)NCc3ccccc3Cl)c(=O)c3ccccc32)cc1,inactive
8,CCOc1cc(C(=O)NCCc2csc3nc(-c4ccc(C)cc4)nn23)cc(OCC)c1OCC,inactive
9,Clc1cccc(-n2ncc3c(NCCc4ccccc4)ncnc32)c1,inactive
10,COc1ccc(NC(=O)C2CCCN(S(=O)(=O)c3c(C)[nH]c(=O)[nH]c3=O)C2)c(OC)c1 (stereo not drawn),inactive
11,O=C(C1CCCN(S(=O)(=O)c2cccc3nonc23)C1)N1CCN(c2ccccc2F)CC1 (stereo not drawn),inactive
12,CCOC(=O)c1cc(-c2ccccc2)n(-c2cccc(C(=O)Nc3cc(OC)cc(OC)c3)c2)c1C,inactive
13,Cc1c(NC(=O)c2cc(-c3ccc(Br)cc3)on2)c(=O)n(-c2ccccc2)n1C,inactive
14,CCN(C(=O)Cn1cc(S(=O)(=O)N2CCN(c3ccccc3F)CC2)c2ccccc2c1=O)c1ccc(C)c(C)c1,inactive
15,CCCCN1CC(c2nc3ccccc3n2CCCCOc2ccc(C)cc2C)CC1=O (stereo not drawn),inactive
16,COc1cc(NC(=O)c2cc(C3CC3)nc3c2c(C)nn3-c2ccccc2)cc(OC)c1,inactive
17,Cc1oc2ccc(O)c(CN3CCOCC3)c2c1C(=O)Nc1cccc(Cl)c1C,inactive

row,Compound,Potency
1,Cc1cccc(NC(=O)C2CCN(S(=O)(=O)c3c(C)noc3/C=C/c3ccco3)CC2)c1,inactive
2,O=C(c1cnn(-c2ccc(F)cc2)c1-n1cccc1)N1CCN(c2ccc(F)cc2)CC1,inactive
3,O=C1OC(C(=O)Nc2cccc(Br)c2)Cc2ccccc21 (stereo not drawn),inactive
4,CCOC(=O)c1ccc(CN(Cc2ccccc2)S(=O)(=O)c2ccc(Cl)cc2)cc1,inactive
5,Cc1ccc(N2CC(c3nnc(Cc4ccccc4Cl)o3)CC2=O)cc1 (stereo not drawn),inactive
6,COc1ccc(CNC(=O)CSCc2nc(-c3ccccc3F)oc2C)cc1,inactive
7,CC1=C(c2ccc(F)cc2)S(=O)(=O)N=C1N1CCC(C(=O)NCCc2ccccc2C)CC1,inactive
8,COc1cccc(CNC(=O)C2CCN(S(=O)(=O)c3ccc4c(ccn4C)c3)CC2)c1,inactive
9,CSc1nc(-c2ccccc2Cl)nc2c1Cc1c(CO)cnc(C)c1O2,inactive
10,Cc1ccc(OCCSc2nc(C)c(Cc3ccccc3)c(=O)[nH]2)cc1,inactive
11,Fc1ccc(Nc2nc(SCc3ccccc3Cl)nc3ccccc23)cc1,inactive
12,Cc1cccc(NC(=O)N2CCC(CN3CCc4ccccc4C3)CC2)c1C,inactive
13,Cn1c(=O)c(C(=O)O)nn(-c2ccccc2)c1=O,inactive
14,CCc1ccc(NC(=O)c2cc(S(=O)(=O)NC3CCCCCC3)ccc2F)cc1,inactive
15,CCC(=O)N1CCc2cc(CNC(=O)Nc3ccccc3Cl)ccc21,inactive
16,Cc1ccc(-c2cn3c(n2)sc2cc(C(=O)NCCCc4ccccc4)ccc23)cc1,inactive
